# Source: ChEMBL document CHEMBL3988442, “University of Dundee, Small-Polar-MMV Screening Library” (2021)
# Hit rate of the full screen: of about 69,000 compounds, about 950 (1.4%) showed an effect of 50% or more. For the sample, strong results were picked, then their nearest neighbours and some compounds at random.
# System: Mycobacterium tuberculosis
# Assay: Cornell M. t heat shock assay; note: in the data most compounds retested in dose-response had high values
# Type: functional, organism-based
# Parameters: dose or concentration left out as unconfirmed
row,SMILES,Percent Effect [%]
1,CC(=O)N[C@@H]1CN(C(=O)c2cccc(C(F)(F)F)c2)C[C@H]1O,-5.977
2,Cc1ccc(CN(CCCn2ccnc2)Cc2cnc(N(C)C)nc2)s1.O=C(O)CC(O)(CC(=O)O)C(=O)O,-30.9
3,O=C(O)C(F)(F)F.O=C1[C@H]2CN(Cc3nccs3)C[C@H]2CN1c1ccsc1,28.97
4,CCN1CCC(CC(=O)NCC(O)c2ccc3ccccc3c2)CC1 (stereo unspecified),13.11
5,Cc1ccc(CN2C[C@@H]3CCN(Cc4cccnc4)C(=O)[C@H]3C2)s1.O=C(O)C(F)(F)F.O=C(O)C(F)(F)F,-19.89
6,Cc1nc(C2CCCN2CCc2ccccn2)no1 (stereo unspecified),-5.804
7,COCCC(=O)Nc1nccn1Cc1ccc(Br)cc1,102.5
8,Cc1ccc(CN(CCCn2ccnc2)Cc2cc(F)ccc2F)s1.O=C(O)CC(O)(CC(=O)O)C(=O)O,105.9
9,Cc1ccc(C2CCCN2S(=O)(=O)N(C)CCc2ccccn2)o1 (stereo unspecified),69.2
10,CCCc1nc(NCCOC)c2c(n1)c(C)nn2CC,-17.61
11,COCCNC(=O)Cn1c(-c2cccc(Cl)c2)nc(C)c(CCO)c1=O,68.55
12,CN(C)C[C@@H]1CN(C2CCN(c3ccc(Cl)cc3)CC2)C[C@@H]1CO,39.93
13,C=Cc1ccc(CN2CCCC3(CNC(=O)c4ccccc4O3)C2)cc1 (stereo unspecified),-6.668
14,CCn1nc(CC(C)C)cc1C(=O)NCCn1cccc1,49.17
15,CNC(=O)[C@@H]1C[C@H]2CN(Cc3nccs3)C[C@H]2N1C.O=C(O)C(F)(F)F.O=C(O)C(F)(F)F,-19.94
16,CCn1ncc2c1C(COC)CN(Cc1ccc(F)cc1)C2.O=C(O)C(F)(F)F.O=C(O)C(F)(F)F (stereo unspecified),-13.12
17,Cc1[nH]ccc1C(=O)N1CCCC(c2nccn2Cc2cscn2)C1 (stereo unspecified),-1.058
18,Clc1cccc(CNC2CCN(CCc3ccncc3)CC2)c1,-16.56
19,CCCC(=O)N1C[C@@H]2CCN(c3cnccn3)C[C@@H]2C1.O=C(O)C(F)(F)F,-8.378
20,CO[C@@H]1CCN(S(=O)(=O)c2cccnc2)[C@@H]2CN(CC3CC3)C[C@@H]21.O=C(O)C(F)(F)F.O=C(O)C(F)(F)F,-1.199
21,CCS(=O)(=O)N1CCC2(CCCN(Cc3cc(OC)ccc3F)C2)C1 (stereo unspecified),24.11
22,COc1cccc(OC)c1CN1CC(O)CN(S(C)(=O)=O)CC1=O (stereo unspecified),55.83
23,Cc1nc(CN2C(=O)COC3(CCN(C)CC3)C2C)cs1.O=C(O)C(F)(F)F (stereo unspecified),-6.14
24,Fc1ccc(CN2C[C@@H]3OCCN(CC4CCCO4)[C@@H]3C2)cc1.O=C(O)C(F)(F)F.O=C(O)C(F)(F)F (stereo partly specified),-48.55
25,Cn1cc(CNC2CCCOc3c(Cl)cccc32)cn1 (stereo unspecified),12.93
26,CC(C)c1nn(C)cc1CNCc1ccnc(N(C)C)c1.Cl,-35.39
